Experimental data from PubChem BioAssay AID1159580 (chemical genetic matrix, 2015).
About 2,000 (36%) of roughly 5,500 compounds were called active. Not shown: some 18% with an inconclusive outcome. No stated cut-off is given here; in the data, active means normalized growth mostly below about 0.91 (no sharp cut-off); inconclusive means no clear call, values can overlap the other calls; inactive means mostly above about 0.92. The list shows a part of the results.

Assay: chemical genetic growth profiling, strain panel (AID 1159580);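 further: tested at 20 µM; growth read once vehicle control cultures reached saturation at 30 °C; 1 = growth at the plate median or of vehicle wells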
Conditions: S. cerevisiae deletion strains, growth OD

Measured: normalized growth

COc1cc(/C=C/C(=O)N2CCC=CC2=O)cc(OC)c1OC
inactive: locus YAL021C, strain ccr4, stronger effect = lower value 0.948 | locus YAL026C, strain drs2, stronger effect = lower value 1 | locus YAL030W, strain snc1, stronger effect = lower value 1 | locus YBL061C, strain skt5, stronger effect = lower value 0.993 | locus YBR009C, strain hhf1, stronger effect = lower value 1.06 | locus YBR023C, strain chs3, stronger effect = lower value 0.994 | locus YBR171W, strain sec66, stronger effect = lower value 0.995 | locus YBR231C, strain swc5, stronger effect = lower value 1.01 | locus YBR279W, strain paf1, stronger effect = lower value 0.968 | locus YCL011C, strain gbp2, stronger effect = lower value 1 | locus YCL016C, strain dcc1, stronger effect = lower value 1.01 | locus YCL061C, strain MRC1, stronger effect = lower value 1.01 | locus YCL069W, strain vba3, stronger effect = lower value 0.998 | locus YCR088W, strain abp1, stronger effect = lower value 0.996 | locus YDL005C, strain med2, stronger effect = lower value 1 | locus YDL040C, strain nat1, stronger effect = lower value 0.996 | locus YDR001C, strain nth1, stronger effect = lower value 0.992 | locus YDR069C, strain doa4, stronger effect = lower value 0.996 | locus YDR137W, strain rgp1, stronger effect = lower value 0.856 | locus YDR159W, strain sac3, stronger effect = lower value 1.08 | locus YDR195W, strain ref2 1.06 | locus YDR297W, strain sur2, stronger effect = lower value 0.997 | locus YDR334W, strain swr1, stronger effect = lower value 1.01 | locus YDR335W, strain msn5, stronger effect = lower value 1 | locus YDR392W, strain spt3, stronger effect = lower value 0.886 | locus YEL003W, strain gim4, stronger effect = lower value 1 | locus YEL037C, strain rad23, stronger effect = lower value 0.998 | locus YEL061C, strain CIN8 (second series), stronger effect = lower value 0.996 | locus YER015W, strain faa2, stronger effect = lower value 1.01 | locus YER016W, strain bim1, stronger effect = lower value 1.02 | locus YER111C, strain swi4, stronger effect = lower value 1.01 | locus YER155C, strain BEM2 (second series), stronger effect = lower value 1.06 | locus YFR010W, strain ubp6, stronger effect = lower value 0.99 | locus YGL167C, strain pmr1, stronger effect = lower value 1 | locus YGL173C, strain kem1, stronger effect = lower value 0.995 | locus YGL227W, strain vid30, stronger effect = lower value 1.01 | locus YGL240W, strain doc1, stronger effect = lower value 1.08 | locus YGL253W, strain hxk2, stronger effect = lower value 0.984 | locus YHR013C, strain ard1, stronger effect = lower value 0.938 | locus YHR027C, strain rpn1, stronger effect = lower value 0.995 | locus YHR030C, strain SLT2, stronger effect = lower value 0.935 | locus YHR079C, strain IRE1, stronger effect = lower value 0.953 | locus YHR142W, strain chs7, stronger effect = lower value 0.944 | locus YJL092W, strain hpr5, stronger effect = lower value 0.994 | locus YJL095W, strain BCK1 (second series), stronger effect = lower value 1.01 | locus YJL095W, strain BCK1, stronger effect = lower value 0.97 | locus YJL115W, strain asf1, stronger effect = lower value 1.03 | locus YJL129C, strain trk1, stronger effect = lower value 0.994 | locus YJL154C, strain vps35, stronger effect = lower value 0.998 | locus YJL164C, strain tpk1, stronger effect = lower value 0.979 | locus YJL166W, strain qcr8, stronger effect = lower value 1 | locus YJL187C, strain SWE1, stronger effect = lower value 0.996 | locus YJR066W, strain TOR1, stronger effect = lower value 0.883 | locus YKL160W, strain elf1, stronger effect = lower value 0.918 | locus YKR026C, strain gcn3, stronger effect = lower value 0.986 | locus YKR091W, strain srl3, stronger effect = lower value 1 | locus YLL001W, strain dnm1, stronger effect = lower value 1.01 | locus YLL026W, stronger effect = lower value 1.01 | locus YLL041C, strain sdh2, stronger effect = lower value 0.992 | locus YLR027C, strain aat2, stronger effect = lower value 0.988 | locus YLR113W, strain HOG1, stronger effect = lower value 0.941 | locus YLR221C, strain rsa3, stronger effect = lower value 0.97 | locus YLR258W, strain gsy2, stronger effect = lower value 1.03 | locus YLR262C, strain YPT6 (second series), stronger effect = lower value 0.886 | locus YLR320W, strain mms22, stronger effect = lower value 1.01 | locus YLR342W, strain FKS1, stronger effect = lower value 0.998 | locus YLR357W, strain rsc2, stronger effect = lower value 1.13 | locus YLR370C, strain arc18, stronger effect = lower value 0.986 | locus YLR384C, strain iki3, stronger effect = lower value 1 | locus YML120C, strain ndi1, stronger effect = lower value 0.972 | locus YMR058W, strain fet3, stronger effect = lower value 0.993 | locus YMR125W, strain sto1, stronger effect = lower value 1.07 | locus YMR129W, stronger effect = lower value 1.01 | locus YMR205C, strain PFK2, stronger effect = lower value 1.06 | locus YMR231W, strain pep5, stronger effect = lower value 0.998 | locus YNL071W, strain lat1, stronger effect = lower value 0.975 | locus YNL183C, strain NPR1, stronger effect = lower value 0.93 | locus YNL209W, strain ssb2, stronger effect = lower value 0.997 | locus YNL248C, strain rpa49, stronger effect = lower value 0.972 | locus YNL322C, strain KRE1 (second series), stronger effect = lower value 1.02 | locus YNR049C, strain mso1, stronger effect = lower value 0.999 | locus YOR001W, strain rrp6, stronger effect = lower value 0.945 | locus YOR070C, strain gyp1, stronger effect = lower value 1.02 | locus YOR080W, strain dia2, stronger effect = lower value 1.01 | locus YOR083W, strain WHI5, stronger effect = lower value 0.951 | locus YOR106W, strain vam3, stronger effect = lower value 0.964 | locus YOR231W, strain MKK1, stronger effect = lower value 0.954 | locus YOR265W, strain rbl2, stronger effect = lower value 0.996 | locus YOR270C, strain vph1, stronger effect = lower value 0.976 | locus YOR290C, strain snf2, stronger effect = lower value 0.969 | locus YPL051W, strain arl3, stronger effect = lower value 0.966 | locus YPL078C, strain atp4, stronger effect = lower value 0.939 | locus YPL106C, strain sse1, stronger effect = lower value 1.01 | locus YPL240C, strain hsp82, stronger effect = lower value 1.01 | locus YPL256C, strain CLN2, stronger effect = lower value 0.964
